For some assays here: Results with a measured potency or affinity are listed apart.
Columns and labels:
Design in all cases: scale not given: direction of the effect not stated beside the values
[1] = target: Protein translocase subunit SecA (Escherichia coli (strain K12)) (UniProt P10408); test: Assay to Identify E. coli SecA ATPase Inhibitors; assay type: functional; details: 30 µM
[2] = target: T1, Ubiquitin-activating enzyme e1, putative (Leishmania donovani (strain BPK282A1)) (UniProt E9BSI1); test: Leishmania donovani Ubiquitin Activating Enzyme (LdE1); assay type: functional; details: 30 µM
T1 sequence (whole entry): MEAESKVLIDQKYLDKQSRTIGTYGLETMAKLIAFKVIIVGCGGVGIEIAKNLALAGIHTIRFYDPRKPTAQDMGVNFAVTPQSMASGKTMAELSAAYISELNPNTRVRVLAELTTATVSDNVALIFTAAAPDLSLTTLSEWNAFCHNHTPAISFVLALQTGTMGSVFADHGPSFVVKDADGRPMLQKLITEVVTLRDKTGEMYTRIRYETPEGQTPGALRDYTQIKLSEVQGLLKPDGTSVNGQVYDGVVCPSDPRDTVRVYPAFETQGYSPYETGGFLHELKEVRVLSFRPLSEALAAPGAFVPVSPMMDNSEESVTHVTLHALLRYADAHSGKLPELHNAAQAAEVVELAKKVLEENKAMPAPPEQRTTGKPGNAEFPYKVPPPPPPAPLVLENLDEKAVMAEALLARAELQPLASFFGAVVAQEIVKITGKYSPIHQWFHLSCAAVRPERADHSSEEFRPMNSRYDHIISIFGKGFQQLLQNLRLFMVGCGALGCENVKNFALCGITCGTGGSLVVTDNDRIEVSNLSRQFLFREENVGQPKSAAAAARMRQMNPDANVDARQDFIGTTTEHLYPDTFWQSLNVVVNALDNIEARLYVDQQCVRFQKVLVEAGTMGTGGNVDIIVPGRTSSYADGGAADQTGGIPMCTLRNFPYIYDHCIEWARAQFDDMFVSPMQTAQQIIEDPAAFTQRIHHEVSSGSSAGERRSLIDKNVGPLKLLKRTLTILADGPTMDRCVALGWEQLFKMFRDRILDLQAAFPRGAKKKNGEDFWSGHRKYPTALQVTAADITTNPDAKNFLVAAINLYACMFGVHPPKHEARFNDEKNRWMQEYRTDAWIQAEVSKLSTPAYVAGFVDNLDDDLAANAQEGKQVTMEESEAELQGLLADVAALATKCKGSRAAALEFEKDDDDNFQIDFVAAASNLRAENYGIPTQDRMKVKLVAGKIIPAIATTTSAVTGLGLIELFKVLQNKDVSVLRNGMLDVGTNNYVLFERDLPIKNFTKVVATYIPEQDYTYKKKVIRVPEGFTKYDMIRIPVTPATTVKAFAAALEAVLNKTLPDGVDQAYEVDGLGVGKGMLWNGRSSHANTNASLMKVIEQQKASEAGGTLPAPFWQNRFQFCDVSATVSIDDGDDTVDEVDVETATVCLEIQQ

[3] = target: AMP-activated protein kinase, AMPK (Homo sapiens) (UniProt P54646+O43741+P54619+Q9UGJ0+Q9Y478+Q13131+Q9UGI9); test: AMP-dependent Kinase enzyme assay. An in vitro enzyme assay that detects ADP turnover that is directly proportional to AMPK activity. This uses naive AMPK that is activated during the assay with MK-8722; assay type: functional; details: 30 µM
[4] = target: Sialic acid-binding Ig-like lectin 9 (Homo sapiens) (UniProt Q9Y336); test: Hs-Siglec9 ALPHAscreen SOP 20170721; details: 10 µM
Chain of Sialic acid-binding Ig-like lectin 9 (Homo sapiens) (Q9Y336 whole entry): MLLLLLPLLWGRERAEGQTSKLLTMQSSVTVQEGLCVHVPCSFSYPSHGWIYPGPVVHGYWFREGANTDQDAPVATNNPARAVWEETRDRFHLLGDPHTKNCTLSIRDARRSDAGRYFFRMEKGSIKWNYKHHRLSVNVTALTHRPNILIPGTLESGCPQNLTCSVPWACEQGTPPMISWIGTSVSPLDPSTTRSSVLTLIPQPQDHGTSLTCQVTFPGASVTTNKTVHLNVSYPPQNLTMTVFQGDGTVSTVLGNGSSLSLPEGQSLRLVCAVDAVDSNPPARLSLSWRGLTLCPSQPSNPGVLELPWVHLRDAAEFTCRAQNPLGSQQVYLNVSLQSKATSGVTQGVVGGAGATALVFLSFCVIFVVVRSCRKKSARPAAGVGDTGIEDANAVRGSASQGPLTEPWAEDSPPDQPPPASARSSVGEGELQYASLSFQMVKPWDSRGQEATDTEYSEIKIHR

Trypanosoma cruzi = test: Trypanosoma cruzi phosphomannomutase and mannose-1-phosphate guanylyltransferase assay; assay type: functional; details: 10 µM
[5] = target: T2, Arginase-2, mitochondrial (Homo sapiens) (UniProt P78540); test: in vitro enzyme assay to detect the production of urea directly proportional to the activity of Arginase II; assay type: functional; details: 33.3 µM; also: in the data most compounds retested in dose-response had high values
T2 sequence (whole entry): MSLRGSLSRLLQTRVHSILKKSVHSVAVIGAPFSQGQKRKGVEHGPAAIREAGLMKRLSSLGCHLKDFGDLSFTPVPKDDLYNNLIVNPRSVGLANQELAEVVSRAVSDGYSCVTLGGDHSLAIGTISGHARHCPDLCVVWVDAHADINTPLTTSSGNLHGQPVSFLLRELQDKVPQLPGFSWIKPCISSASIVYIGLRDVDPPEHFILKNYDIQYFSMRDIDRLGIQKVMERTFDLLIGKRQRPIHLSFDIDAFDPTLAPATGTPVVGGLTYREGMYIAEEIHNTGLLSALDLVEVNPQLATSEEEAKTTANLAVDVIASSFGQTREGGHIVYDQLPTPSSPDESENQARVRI

[6] = target: T3, Proteasome subunit beta (Trypanosoma cruzi) (UniProt O96673); test: Trypanosoma cruzi proteasome chymotrypsin-like activity (TcProtChymo) assay.; also: in the data most compounds retested in dose-response had high values; assay type: functional; details: 9.37 µM
T3 sequence (whole entry): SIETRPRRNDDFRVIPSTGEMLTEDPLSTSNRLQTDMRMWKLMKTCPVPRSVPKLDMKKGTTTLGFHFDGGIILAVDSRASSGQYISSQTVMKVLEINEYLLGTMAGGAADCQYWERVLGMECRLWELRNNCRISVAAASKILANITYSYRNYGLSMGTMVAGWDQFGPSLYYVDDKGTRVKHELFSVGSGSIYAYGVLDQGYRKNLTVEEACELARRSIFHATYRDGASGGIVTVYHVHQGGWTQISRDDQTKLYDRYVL

Homo sapiens = species on record: Homo sapiens; test: To identify inhibition of the IFN signalling (Jak-Stat) pathway via expression of an eGFP reporter gene under the control of an IFN-stimulated response element (ISRE) containing MxA promoter.; assay type: functional; details: 30 µM
[7] = target: T4, Tyrosyl-tRNA synthetase, putative (Trypanosoma cruzi (strain CL Brener)) (UniProt Q4DSP6); test: Trypanosoma cruzi tyrosyl tRNA synthetase (TcYRS) _High Tyrosine SOP; assay type: functional; details: 30 µM; also: in the data most compounds retested in dose-response had high values
T4 sequence (whole entry): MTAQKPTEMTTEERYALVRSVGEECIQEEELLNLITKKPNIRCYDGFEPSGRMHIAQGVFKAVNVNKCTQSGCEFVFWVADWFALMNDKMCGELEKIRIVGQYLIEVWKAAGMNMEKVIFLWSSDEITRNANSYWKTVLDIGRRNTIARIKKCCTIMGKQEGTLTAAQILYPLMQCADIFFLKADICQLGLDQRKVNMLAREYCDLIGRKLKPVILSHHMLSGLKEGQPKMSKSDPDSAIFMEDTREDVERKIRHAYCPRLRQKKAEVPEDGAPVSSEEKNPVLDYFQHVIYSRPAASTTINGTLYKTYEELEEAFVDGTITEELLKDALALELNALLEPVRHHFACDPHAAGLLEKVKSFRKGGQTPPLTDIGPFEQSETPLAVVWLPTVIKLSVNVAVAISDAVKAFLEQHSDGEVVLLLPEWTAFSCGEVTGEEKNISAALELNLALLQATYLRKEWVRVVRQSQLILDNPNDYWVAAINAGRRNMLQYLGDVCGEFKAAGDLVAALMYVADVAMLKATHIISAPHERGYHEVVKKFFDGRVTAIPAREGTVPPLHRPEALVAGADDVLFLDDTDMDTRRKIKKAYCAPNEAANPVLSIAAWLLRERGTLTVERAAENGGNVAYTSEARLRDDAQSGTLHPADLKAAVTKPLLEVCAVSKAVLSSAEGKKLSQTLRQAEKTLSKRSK

[8] = target: T4, Tyrosyl-tRNA synthetase, putative (Trypanosoma cruzi (strain CL Brener)); test: Trypanosoma cruzi tyrosyl tRNA synthetase (TcYRS) SOP; assay type: functional; details: 30 µM
[9] = target: Chromo domain-containing protein 1 (Saccharomyces cerevisiae (strain ATCC 204508 / S288c) (Baker's yeast)) (UniProt P32657); test: ScCHD-1 Enzyme Inhibition Assay; assay type: functional; details: 30 µM; also: in the data most compounds retested in dose-response had high values
Chain of Chromo domain-containing protein 1 (Saccharomyces cerevisiae (strain ATCC 204508 / S288c) (Baker's yeast)) (P32657 whole entry, the tested form may be a part): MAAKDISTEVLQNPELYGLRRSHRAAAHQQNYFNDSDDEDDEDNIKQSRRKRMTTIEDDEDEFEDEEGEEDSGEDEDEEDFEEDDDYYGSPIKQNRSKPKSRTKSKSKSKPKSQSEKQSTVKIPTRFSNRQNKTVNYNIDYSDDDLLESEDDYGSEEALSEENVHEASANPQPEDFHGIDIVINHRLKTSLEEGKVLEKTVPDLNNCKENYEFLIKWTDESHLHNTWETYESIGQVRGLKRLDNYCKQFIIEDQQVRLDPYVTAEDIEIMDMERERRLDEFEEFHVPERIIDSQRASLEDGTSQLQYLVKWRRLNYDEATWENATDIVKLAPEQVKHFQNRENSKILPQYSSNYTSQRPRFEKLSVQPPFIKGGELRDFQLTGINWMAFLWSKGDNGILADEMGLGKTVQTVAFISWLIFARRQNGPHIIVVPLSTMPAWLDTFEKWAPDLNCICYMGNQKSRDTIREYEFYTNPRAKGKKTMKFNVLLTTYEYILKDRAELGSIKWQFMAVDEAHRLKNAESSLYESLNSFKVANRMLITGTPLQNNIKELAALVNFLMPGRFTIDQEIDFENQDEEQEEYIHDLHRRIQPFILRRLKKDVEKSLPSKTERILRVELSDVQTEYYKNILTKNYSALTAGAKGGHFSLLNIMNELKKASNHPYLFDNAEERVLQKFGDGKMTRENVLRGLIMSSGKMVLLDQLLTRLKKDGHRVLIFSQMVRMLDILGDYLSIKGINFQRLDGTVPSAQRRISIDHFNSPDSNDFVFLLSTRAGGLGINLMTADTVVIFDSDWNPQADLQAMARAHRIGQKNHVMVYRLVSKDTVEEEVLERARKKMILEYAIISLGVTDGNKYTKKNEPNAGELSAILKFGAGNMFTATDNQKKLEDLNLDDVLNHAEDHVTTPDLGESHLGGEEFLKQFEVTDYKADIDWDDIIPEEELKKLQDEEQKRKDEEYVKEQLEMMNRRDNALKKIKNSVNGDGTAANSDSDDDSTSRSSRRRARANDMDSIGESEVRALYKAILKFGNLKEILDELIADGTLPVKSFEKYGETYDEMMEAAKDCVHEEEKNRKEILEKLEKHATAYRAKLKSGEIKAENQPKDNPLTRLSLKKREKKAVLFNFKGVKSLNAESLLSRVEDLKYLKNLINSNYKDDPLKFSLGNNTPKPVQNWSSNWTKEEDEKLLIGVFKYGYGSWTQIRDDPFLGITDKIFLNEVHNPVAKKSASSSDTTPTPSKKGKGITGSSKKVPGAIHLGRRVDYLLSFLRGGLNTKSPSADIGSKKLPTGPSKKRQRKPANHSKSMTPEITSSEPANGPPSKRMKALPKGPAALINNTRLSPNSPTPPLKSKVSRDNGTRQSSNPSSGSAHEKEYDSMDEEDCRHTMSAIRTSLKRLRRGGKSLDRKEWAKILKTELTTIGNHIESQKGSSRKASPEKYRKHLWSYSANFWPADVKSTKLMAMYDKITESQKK

Chain of Protein translocase subunit SecA (Escherichia coli (strain K12)) (P10408 whole entry): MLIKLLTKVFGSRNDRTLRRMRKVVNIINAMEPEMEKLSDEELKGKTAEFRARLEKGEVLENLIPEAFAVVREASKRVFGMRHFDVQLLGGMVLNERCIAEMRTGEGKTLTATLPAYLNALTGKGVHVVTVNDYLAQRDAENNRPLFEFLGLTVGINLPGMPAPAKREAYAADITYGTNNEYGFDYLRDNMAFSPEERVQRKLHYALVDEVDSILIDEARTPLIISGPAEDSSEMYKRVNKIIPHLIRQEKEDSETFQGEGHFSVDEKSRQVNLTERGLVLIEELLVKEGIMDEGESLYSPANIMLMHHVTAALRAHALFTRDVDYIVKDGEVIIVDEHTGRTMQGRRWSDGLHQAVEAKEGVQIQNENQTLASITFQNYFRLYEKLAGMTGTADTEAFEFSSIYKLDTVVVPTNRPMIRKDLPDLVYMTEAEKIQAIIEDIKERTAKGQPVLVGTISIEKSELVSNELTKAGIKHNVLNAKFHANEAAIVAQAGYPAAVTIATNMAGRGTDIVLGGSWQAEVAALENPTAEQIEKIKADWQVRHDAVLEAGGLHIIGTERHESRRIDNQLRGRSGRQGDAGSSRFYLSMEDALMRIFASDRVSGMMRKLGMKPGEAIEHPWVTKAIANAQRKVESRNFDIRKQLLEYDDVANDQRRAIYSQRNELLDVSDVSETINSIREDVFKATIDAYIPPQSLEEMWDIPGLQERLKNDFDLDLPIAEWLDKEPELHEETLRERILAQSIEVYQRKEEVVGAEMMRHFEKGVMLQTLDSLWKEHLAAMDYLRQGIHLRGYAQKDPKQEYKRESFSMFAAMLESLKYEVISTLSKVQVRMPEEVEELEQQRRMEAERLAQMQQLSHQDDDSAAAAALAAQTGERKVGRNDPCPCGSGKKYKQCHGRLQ

Compound | Percent Effect [1] | Percent Effect [2] | Percent Effect [3] | Percent Effect [4] | Percent Effect (Trypanosoma cruzi) | Percent Effect [5] | Percent Effect [6] | Percent Effect (Homo sapiens) | Percent Effect [7] | Percent Effect [8] | Percent Effect [9]
COC(=O)c1cccn1C1CCN(C(=O)c2cc(F)ccc2F)CC1 | -4.16% | 13% | 1.19% | 0.495% | 4.87% | -6.76% | 3.04% | 19.8% | 5.83% | 14.6% | -9.49%
CCOc1ncccc1NC(=O)N1CCc2ccccc2C1 | -2.4% | -5.41% | -19.1% | 3.06% | -2.14% | 7.95% | 0% | -3.53% | -1.98% | -1.22% | 9.66%
CC(NC(=O)Cn1cccn1)c1ccc2c(c1)OCCCO2 (configuration not stated) | -2.38% | 28.6% | 20.8% | 1.54% | 6.55% | 3.92% | 10.1% | 32.9% | 8.74% | 14.6% | -16.5%
O=C1COC2(CCN(CC3CC3)CC2)CN1c1ccccc1 | -0.394% | 2.74% | -5.09% | 8.07% | 4.17% | -2% | 18.6% | -21.4% | 9.38% | 8.64% | -1.91%
CC(C)c1nc(C2CCCN2C(=O)c2cnc[nH]2)no1 (configuration not stated) | -7.47% | 8.11% | 3.18% | 5.28% | -6.96% | 0.554% | -5.75% | 23.2% | 0% | 1.22% | 4.79%
COCCNC(=O)C1(c2ccccc2C)CCOCC1 | -6.97% | 2.7% | -2.99% | -1.02% | -5% | 4.81% | 0.18% | 13.2% | 0.493% | -6.17% | -1.03%
Cc1nc2ccccc2c(=O)n1CCC(=O)N1CCNC(=O)C1 | -4.53% | 10.5% | 6.29% | 11.3% | 0.94% | 0% | 3.51% | 2.72% | 4.41% | 9.76% | -6.93%
O=C(Cc1ccc2c(c1)OCO2)N1CCN(c2cnccn2)CC1 | -1.75% | 15.8% | -3.5% | 4.13% | 6.77% | 4.21% | 8.69% | 2.58% | 5.39% | 21.9% | -11.8%
CS(=O)(=O)N1CCOCC2(CCN(C(=O)c3cccnc3)CC2)C1 | 0.0699% | 2.74% | 2.01% | -0.0941% | 2.78% | 4.79% | 9.33% | -18.8% | 0% | 3.7% | -3.11%
Cc1nocc1C(=O)N1CCc2c(CN(C)C(C)C)n[nH]c2C1 | 1.54% | 11% | -4.98% | 8.21% | 3.77% | -0.798% | 20.3% | 21% | 5.21% | 13.6% | -3.84%
CC(C)(C)NC(=O)NC(=O)CNC(C)(C)c1ccc2c(c1)OCCO2 | -5.89% | 13.5% | -6.92% | 1.3% | 0.472% | -4.01% | 6.67% | 11.6% | 4.43% | 13.6% | -5.2%
O=C(NCCC(=O)N1CCCC1)c1nn(-c2ccccc2F)cc1O | -10.5% | 10.8% | -8.26% | 24.5% | 8.82% | -0.554% | 8.08% | 17.9% | 5.94% | 15.8% | -11.4%
CCc1n[nH]c(C2CN(CCc3cccs3)CCO2)n1 (configuration not stated) | -7.68% | 11.4% | -4.38% | -6.28% | 3.38% | -1.94% | 8.06% | -6.82% | 2.08% | 17.7% | -43.9%
O=C(Cc1cccc(F)c1)NCCNCc1ccc2c(c1)CCO2 | -4.03% | 13% | -6% | 17.2% | 3.93% | -1.42% | -1.52% | -5.5% | 8.74% | 19.5% | -5.42%
Cc1ccc(-n2nnc(CC(=O)N3CCOCC3)c2C)cc1 | -3.24% | 18.2% | -1.18% | 11.4% | 5.61% | -12.4% | 13% | 6.11% | 6.45% | 18.5% | -6.8%
Cc1cnn(CC2CCCN2C(=O)c2ccc3cc[nH]c3c2)c1 (configuration not stated) | -1.42% | 1.27% | 3.59% | 1.53% | -1.33% | 1.5% | 2.4% | 13.8% | 0% | 5.06% | -8.72%
CCOc1ccccc1C(CC(=O)Nc1ccc(C)cn1)NC(C)=O (configuration not stated) | -3.17% | 10.5% | 7.35% | 5.85% | 6.77% | 1.15% | 4.34% | 4.19% | 8.33% | 17.1% | -15.3%
Cc1noc(C)c1CN1C(=O)[C@H]2CC[C@@H]1CN(Cc1cccnc1N)C2 | 0.397% | 1.39% | 15.3% | -8.6% | -8.46% | 3.53% | 23% | 31.8% | 0% | -5.13% | 3.37%
CN(CCCOc1ccc(F)cc1)Cc1nc2c(cnn2C)c(=O)[nH]1 | -0.991% | 15.8% | 0.698% | -3.57% | 4.39% | 1.8% | 14.8% | 0.0389% | 8.37% | 23.5% | -8.26%
Cc1cc(C)n(CC2CCCCN2Cc2cscn2)n1 (configuration not stated) | -3.65% | 13% | -3.15% | 14.9% | -1.27% | 4.42% | 7.52% | 12.4% | 7.62% | 11.8% | -10.8%
C[S+]([O-])CCCNC(=O)c1cc(Br)c2c(c1)OCCO2 (configuration not stated) | -5.04% | 10.7% | -5.08% | 28.9% | 5.55% | 48.4% | 2.62% | 8.03% | 2.73% | 13.6% | -7.44%
CC(=O)N1CCn2c(COCc3csc(C)n3)cnc2C1C (configuration not stated) | -5.84% | 18.7% | -3.96% | 4.19% | 4.05% | -55.7% | 9.57% | 7.41% | -10.4% | 15% | -9.91%

Reference: ChEMBL document CHEMBL3988442, “University of Dundee, Small-Polar-MMV Screening Library” (2021)
